# Screening data as filed in PubChem BioAssay.
# DT40 TDP1 CPT – DT40-hTDP1 cell growth loss with CPT. 420,000 tested, 12% active. chicken DT40 Tdp1-/-;hTDP1 cells + 20 nM CPT, ATP luminescence, 48 h. Potency, µM (series often up to 46.2 µM), for inactives: top-dose activity change, negative = growth inhibition, most hits filed as inhibitors; also: % is scaled to controls: 0 for no effect and ±100 for the full control effect; nearly all actives have a fitted effect of over 55% in size
#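 Chicken DT40 Tdp1-/- cells complemented with human TDP1, 400 cells/well, exposed to compounds plus 20 nM camptothecin for at least 48 h at 37 C; viability read as ATP content by CellTiter-Glo luminescence.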
# HepG2 viability – HepG2 cytotoxicity, counter-screen for TGF-b inhibitors | 410,000 tested, 0.76% active | HepG2 CAGA-GFP viability, ATP luminescence, 18 h | AID 588856 | Potency, µM (doses to about 46.1 µM), for the others: top-dose activity change, negative = cytotoxicity, hits mostly cytotoxic
#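 CellTiter-Glo luminescence gave cytotoxicity after 18 hours at 37 degrees C. The cells were HepG2 CAGA-GFP in 1% FBS DMEM, stimulated with 500 pg/mL TGF-beta after compound addition. %Activity was normalised to no-cell wells (complete cell-killing) and DMSO (no toxicity), and curves were fitted and classified.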
# S2 tox – reduces viability in counter-screen for ATXN expression inhibitors | S2 cells (HEK-293 line with an ATXN2-luciferase reporter) viability, CellTiter-Fluor protease fluorescence, 24 h | 400,000 tested, 0.49% active | Potency, µM (titrated, usually from 56.7 µM), actives largely listed as cytotoxic; also: nearly all actives have a fitted effect of over 40% in size
# DT40 TDP1 no CPT – qHTS for Inhibitors of human tyrosyl-DNA phosphodiesterase 1 (TDP1): qHTS in cells in absence of CPT | DT40 Tdp1-/- hTDP1 cells, no CPT, ATP luminescence, 48 h | Potency, µM (titrated, usually from 46.2 µM), for inactives: at the top dose activity change, negative = growth inhibition, hits mostly inhibitors | AID 686978, 2013 | 420,000 tested, 15% active; also: % is scaled to controls: 0 for no effect and ±100 for the full control effect; nearly all actives have a fitted effect of over 55% in size
#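 Chicken DT40 Tdp1-/- cells complemented with human TDP1, screened without camptothecin (DMSO vehicle only), 400 cells/well. Compounds pin-transferred, cells incubated at 37 °C for at least 48 hr. Growth read as ATP-dependent luminescence (CellTiter-Glo, 30 min at RT).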
# ATXN2 expr inh – ATXN2 expression inhibition | AID 1745845 | Potency, µM (top dose mostly 57 µM), inactives show top-dose activity change, negative = inhibition, hits mostly inhibitors | 360,000 tested, 0.72% active | HEK-293 ATXN2-luciferase reporter, luminescence, 24 h; also: % is scaled to controls: 0 for no effect and ±100 for the full control effect; nearly all actives have a fitted effect of over 55% in size
#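 ATXN2-luciferase reporter cells (luciferase flanked by upstream and downstream ATXN2 gene portions) were treated 24 h at 37 °C with compounds at up to 57 uM. SteadyGlo luminescence gave expression; GF-AFC fluorescence gave viability.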
# TGFb SMAD3 inh – blocks TGF-b signaling; 410,000 tested, 1.2% active; HepG2 CAGA-GFP TGF-b/SMAD3 reporter, GFP fluorescence, 18 h; TGF-beta stimulated, 500 pg/mL final; Potency, µM (titrated, usually from 46.1 µM), for inactives: top-dose activity, negative = inhibition, usual class: inhibitors; also: % is scaled to controls: 0 for no effect and ±100 for the full control effect; nearly all actives have a fitted effect of over 65% in size
#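 Using HEPG2 CAGA-GFP reporter cells at 1000 cells/well, we pinned test compounds, stimulated with recombinant TGF-beta (500 pg/mL final) and measured total well GFP after 18 h.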
# * hit, by the source's call; i = inactive; ? = inconclusive; / = no result given. Sampled rows, rich in hits. Any-hit rate of the full collection: about 17%. Calls follow the shape of the dose curve; as a rule, active = well fitted curve in the direction sought with a large enough effect; inconclusive = small, poorly fitted or top-dose-only effect, or another doubt; inactive = no such curve, though single readings can be large; an effect the other way counts as inactive or inconclusive. Potency is read from the fitted curve at half-maximal effect.
SMILES,DT40 TDP1 CPT,HepG2 viability,S2 tox,DT40 TDP1 no CPT,ATXN2 expr inh,TGFb SMAD3 inh
COc1cc(NC(=O)C(Cc2ccccc2)NS(=O)(=O)c2cccc3nsnc23)cc(OC)c1 (centres undefined),16µM*,-30%,?,16µM*,-11%,-45%
COc1cc(OC)c(/C=C/c2ccncn2)c(OC)c1,?,-1%,/,?,/,?
C[C@H](CO)N1C[C@H](C)[C@@H](CN(C)S(C)(=O)=O)Oc2ccc(NC(=O)CCC(F)(F)F)cc2C1=O,3%,-8%,i,-13%,0%,3%
CCCCC[n+]1ccn(C2=C([O-])c3ccccc3C(=O)/C2=N\S(=O)(=O)c2ccc(Br)cc2)c1,10µM*,4µM*,i,?,/,1.6µM*
COC(=O)c1cn(NC(=O)c2cccc(OC)c2)c(=O)c2ccccc12,-15%,-11%,i,-28%,19%,13%
CC1Cc2ccccc2N1C(=O)CCN1C(=O)C2C3C=CC(C3)C2C1=O (centres undefined),2%,-2%,i,-24%,2%,27%
Cc1cccc(C)c1Nc1c(-c2ccccn2)nc2c(C)cccn12,16µM*,-31%,?,26µM*,-30%,0%
CC(C)[n+]1ccn(C2=C([O-])c3ccccc3C(=O)/C2=N\S(=O)(=O)c2ccccc2)c1,?,-128%,i,18µM*,-41%,20µM*
O=C(C[n+]1c(Cl)cc(Cl)c2ccccc21)c1ccccc1,4.5µM*,-21%,/,6.3µM*,/,-19%
CC(=O)Nc1cccc(-c2nnc(SCC(=O)c3cc([N+](=O)[O-])ccc3Cl)o2)c1,/,-6%,i,/,-2%,-2%
Cc1cc(=O)n2nc(N3CCC(C(=O)Nc4ccc(Br)cc4F)CC3)sc2n1,?,-9%,i,3%,-5%,-28%
c1cncc(-c2cncnc2NC2CCNCC2)c1,16µM*,/,/,-12%,/,/
COc1cc(/C=N/NC(=O)c2cccc(NC(=O)c3ccccc3)c2)ccc1O,-11%,-2%,i,?,4%,9%
Cc1nnc(NC(=O)c2ccc(S(=O)(=O)N3CCCCC3C)cc2)o1 (centres undefined),-22%,-33%,i,-20%,-22%,-12%
CC(C)(C)C(=O)CN1C(=O)NC2(CCCc3ccccc32)C1=O (centres undefined),3%,-2%,?,22%,0%,0%
c1ccc(CN2CCN(c3nc4ccccc4c4ccccc34)CC2)cc1,21µM*,-8%,i,?,-10%,?
CC(=O)Oc1cccc(/C=c2\sc3nc(-c4ccco4)nn3c2=O)c1,?,-11%,i,16µM*,-22%,?
Cc1ccc(-c2nnc(SCC(=O)NCCC(C)C)nc2-c2ccc(C)cc2)cc1,5.8µM*,-22%,/,13µM*,/,0%
Cc1cc(C)cc(NC(=O)[C@H](NC(=O)[C@@H]2Cc3ccccc3CN2)c2ccccc2)c1,?,-17%,i,26µM*,13%,-21%
CCn1cnc2c(=O)oc3ccc(S(=O)(=O)Nc4ccc(OC)cc4)cc3c21,?,-33%,?,?,?,?
O=C(CCN1C(=O)c2cccc([N+](=O)[O-])c2C1=O)Nc1nccs1,10%,-1%,i,1%,-8%,4%
Cc1cccc(NC(=O)CSc2nc(C3CCCC3)nc3c2c(=O)n(C)c(=O)n3C)c1C,-14%,-1%,i,-7%,14%,1%
CCc1ccc(C2c3c(n[nH]c3C)C(=O)N2c2ccc(C)cc2)cc1 (centres undefined),?,-64%,?,?,10%,?
Cc1nc(-c2ccccc2)sc1C1(C)CC(c2ccc(C#N)cc2)=NO1 (centres undefined),0%,-24%,i,-18%,1%,-13%
Cc1ccc(/C=C2/SC(=S)N(CC(=O)Nc3ncc(Cc4ccc(C)cc4)s3)C2=O)cc1,23µM*,8%,i,12µM*,-19%,?
SMILES,DT40 TDP1 CPT,HepG2 viability,S2 tox,DT40 TDP1 no CPT,ATXN2 expr inh,TGFb SMAD3 inh
CC(C)CCNC(=O)c1c(CSc2ccc(Cl)cc2)noc1C(=O)NCc1ccccc1,-24%,-9%,i,-28%,-8%,0%
CCN(CC)S(=O)(=O)c1ccc2c(c1)N(CC(=O)N1CCN(c3ccc(Cl)cc3)CC1)C(=O)CO2,16µM*,-25%,?,16µM*,-23%,-8%
COc1ccc(CNC(=O)C2CC(C)=C(C)CC2C(=O)O)cc1 (centres undefined),9.2µM*,4%,i,9.2µM*,4%,-7%
COc1ccc(C2(CNC(=O)Cc3ccccc3)CCCC2)cc1OC,?,6%,i,13µM*,6%,10%
CCOC(=O)c1nc2cc3n(c(CC(C)C)c-2c1C)CC(C)=C3C,21µM*,-20%,i,?,-23%,-13%
CC(=O)Nc1cc(-c2ccc(F)cc2)cn2c(-c3ccc(S(C)(=O)=O)cc3)cnc12,?,5%,i,16µM*,-20%,4%
COc1ccc2c(CNCc3ccc(C)o3)c(C(=O)O)n(Cc3ccccc3C)c2c1,7.3µM*,-2%,/,3.3µM*,/,0%
Cc1cccc(NC(=O)c2ccc(C(=O)Nc3cccc(C)c3)nc2)c1,2.6µM*,-19%,?,16µM*,-19%,?
COc1cccc(-c2nnc3sc(CN4CCCCC4)cn23)c1,1.2µM*,-16%,?,1.3µM*,-7%,-13%
CCn1ccc(C(=O)Nc2ccccc2SC)n1,-9%,-4%,i,-21%,35%,-8%
O=C(CSc1nc(C2CC2)nc2c1cnn2-c1ccccc1)Nc1c[nH]c(=O)[nH]c1=O,-25%,-45%,?,?,0%,?
Cc1cc(Cl)c2oc(C(=O)N3CCOCC3)c(C)c2c1,?,-17%,i,-22%,/,4%
CCN(C(=O)CSc1ncccn1)c1cccc2ccccc12,?,0%,i,?,/,0%
Cc1cc(NC(=O)CS(=O)c2cn(Cc3cccc(Cl)c3)c3ccccc23)no1 (centres undefined),21µM*,-8%,?,16µM*,?,13µM*
